Assay outcomes as filed in PubChem.
Compounds with a hit are over-represented: about 3.4% of the library has one in this group of screens.
GPR151 ag = activators of human GPR151, primary screen, cell-based, PathHunter beta-arrestin, luminescence. PathHunter beta-arrestin GPR151 cells. activation, % at 11.2 µM. 650,000 tested, 1% active. AID 1508602, 2020; in the data active = activation above about 4.9%;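 also: 0% = median of compound wells and 100% = cells with positive control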
TEAD-YAP inh = TEAD-YAP interaction inhibition, primary screen, TEAD-YAP interaction inhibitor project, luminescence, HEK-TIYL cells; 640,000 tested, 1.4% active; inhibition, % at 9.12 µM; TEAD-Gal4/YAP UAS-luciferase luminescence; in the data active = inhibition above about 32%;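 also: 0% = median of test compound wells and 100% = reference inhibitor wells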
FBW7 act = FBW7 E3 ligase activators, primary screen, biochemical, AlphaScreen, human | normalized activity (activation), % at 26.1 µM | 650,000 tested, 0.13% active | AlphaScreen FBW7–phospho-cyclin E peptide binding, activator screen; in the data active = normalized activity above about 1.9%;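 also: purified mutant Fbw7 with reduced substrate affinity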
MITF primary = MITF inhibitors, primary screen, biochemical, AlphaScreen, human; AlphaScreen MITF homodimerization, bead proximity signal; inhibition, % at 2.6 µM; 650,000 tested, 0.91% active; in the data active = inhibition above about 50%;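 also: 0% = vehicle wells with protein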
An asterisk follows results filed as active; ! = a repeat was not active.

SMILES	GPR151 ag	TEAD-YAP inh	FBW7 act	MITF primary
CC(C)CS(=O)(=O)C1=NSC2=NC(=O)/C(=C\c3ccc(Br)o3)C(=N)N21	-1	5	0	77*
COc1ccc(-c2noc(CN(Cc3c(C)nn(C)c3C)C(C)C)n2)c(OC)c1OC	0	59*	0	0
COc1ccc2c(c1)OCC(Cc1ccc(OC)c(OC(C)=O)c1)C2=O (configuration not stated)	2	52*	1	13
CC(=O)N1CCN(c2ccc(Cl)cc2[N+](=O)[O-])CC1	0	1	0	-18
Cc1cnc(CNC(=O)c2ccc3cncc(-c4ccccc4)c3n2)cn1	0	63*	0	-4
C=CCn1c(-c2ccc([N+](=O)[O-])cc2)csc1=Nc1cccc(C)c1C	0	8	1	9
Oc1ccccc1-c1cc(-c2ccccc2)no1	-4	-21	0	-3
O=S(=O)(NCc1ccc(Cl)cc1)c1cccc2nsnc12	0	11	0	6
NNC(=O)C(Cc1ccccc1)NC(=O)OCc1ccccc1 (configuration not stated)	1	8	0	6
N#CCOc1ccccc1/C=N/n1nnnc1N	1	11	1.9*	9
c1ccc(-n2cnc3c(Nc4ccc5c(c4)OCO5)nc(N4CCC(N5CCOCC5)CC4)nc32)cc1	-2	-20	0	2
COc1cc(C=O)ccc1OC(=O)c1ccc(F)cc1	2	8	0	13
CCOc1ccc(NC(=O)c2cnn3ccccc23)cc1	-6	94*	1	10
O=C(Nc1cccc(-c2nc3ccccc3[nH]2)c1)c1cccc2nccnc12	2	34*	0	1
Cc1ccc2nc(/C(C#N)=C/c3cc([N+](=O)[O-])ccc3O)[nH]c2c1	0	-4	0	11
COc1ccc(N(CC(=O)Nc2cccc(OC)c2)S(=O)(=O)c2c(C)noc2C)cc1	1	2	0	12
CCCNc1nc(-c2cccc(N)c2)nc2c1ncn2-c1ccsc1	0	53*	0	19
CCCn1cc(NC(=O)c2ccc(Br)o2)cn1	-3	-51	0	-1
COc1cc(NC(=O)c2cnc(N3CCN(c4ccccn4)CC3)c3ccccc23)cc(OC)c1OC	1	78*	0	6
O=C(/C=C/c1ccccc1Cl)Nc1ccc(S(=O)(=O)Nc2nccs2)cc1	2	-21	0	-2
Cc1nnc(SCC(=O)Nc2ccc3ccccc3c2)s1	-1	10	2.0*	15
CC(=O)N(C(C)=O)c1ccc(-c2cnc(-c3ccc(N(C(C)=O)C(C)=O)cc3)nc2)cc1	1	0	0	5
CC1(C)CC(=O)C2=C(C1)N(c1ccc(Cl)cc1)C(N)=C(C#N)C2c1ccc(C(C)(C)C)s1 (configuration not stated)	-2	8	0	12
COc1cccc(-n2c(O)c(C3OC(=O)c4ccccc43)c(=O)[nH]c2=O)c1 (configuration not stated)	3	-3	0	-6
CC(Nc1c(-c2ccccc2)c(=O)c1=O)c1ccccc1 (configuration not stated)	-2	40*	0	0
SMILES	GPR151 ag	TEAD-YAP inh	FBW7 act	MITF primary
c1cnc2ccc(Nc3nc(Nc4ccc5c(c4)OCO5)c4ncn(-c5ccsc5)c4n3)cc2c1	1	45*	8.5*	-10
COc1ccc(Cc2cnc(NC(=O)/C=C/c3ccco3)s2)cc1	-1	64*	0	2
O=C(Nc1ccc2c(c1)OCCO2)c1ccccc1O	-6	56*	0	12
COc1cc(NC(=O)CSC2=C(C#N)C(c3ccco3)C(C(=O)Nc3ccccc3OC)=C(C)N2)c(OC)cc1Cl (configuration not stated)	-1	-9	1	5
Cc1c(C(=O)C(=O)N2CC=C(c3ccccc3)CC2)c2ccccc2n1C	-2	52*	0	-2
C=CCOc1ccc(/C=N/NC(=O)CSc2nc(C)cc(C)n2)cc1	3	11	0	14
COC1=C(OC)C(=O)C(C/C=C(\C)CC/C=C(\C)CC/C=C(\C)CC/C=C(/C)CC/C=C(\C)CC/C=C(\C)CC/C=C(\C)CC/C=C(\C)CC/C=C(\C)CCC=C(C)C)=C(C)C1=O	1	1	1	11
Nc1nc(Nc2ccncn2)nc2c1ncn2-c1ccccc1	0	-10	4.2*	-4
CCCCSC1=C(C#N)C(=O)NC(c2ccc(OC)c(OC)c2)S1 (configuration not stated)	0	-6	0	2
c1cncc(CNc2nc(NCc3nc4ccccc4[nH]3)c3ncn(-c4ccsc4)c3n2)c1	1	86*	0	-8
c1ccc(Nc2nc(NC3CC3)c3ncn(-c4ccccc4)c3n2)cc1	0	47*	0	0
Cc1cc(C(F)(F)F)nc(Sc2ccc([N+](=O)[O-])cn2)n1	-1	60*	0	24
CCn1c(=NC(=O)c2ccn(C)n2)sc2cc(OC)c(OC)cc21	0	-7	0	1
Cc1cccc(C)c1-n1c(SCc2ccccc2F)nc2c(sc(=S)n2-c2c(C)cccc2C)c1=O	2	41*	0	0
COc1cc(CNc2nccn3c(-c4ccc(Cl)cc4)cnc23)cc(OC)c1OC	0	3	0	17
CN1C(=O)N(C)C2C1NNC(=S)N2C (configuration not stated)	-1	61*	0	11
Fc1ccccc1CN1CCN(C2CCN(Cc3ccccc3)CC2)CC1	3	-1	0	7
COc1ccc(OCCOc2ccccc2/C=C2\SC(N)=NC2=O)cc1	0	0	1	4
O=C(COc1ccc(C(=O)N2CCN(c3ccccc3Cl)CC2)cc1)C1CC1	0	-11	0	1
COc1ccc(CN(CC2CCCO2)C(=O)c2cc3ccccc3oc2=O)cc1OC (configuration not stated)	1	9	0	4
COc1ccc(-c2nc(C)cc(NCCO)n2)cn1	-2	-14	1	12
Cc1cc(C=C2C(=O)c3ccccc3C2=O)c(C)n1-c1cc(C(=O)O)cc(C(=O)O)c1	1	0	0	64*
C(=C\C1N(Cc2ccccc2)CCN1Cc1ccccc1)/c1ccccc1	0	-1	0	-7
COc1ccc(C(=O)NC(=S)N2CCN(c3ccc([N+](=O)[O-])cc3)CC2)cc1	0	-1	0	17
Cc1cccc(-n2nnc(C(=O)NCCC3=CCCCC3)c2N)c1	0	-28	0	7
Cc1cccc(NC(=O)c2c(Cl)nc(Cl)c(Cl)c2Cl)c1C	2	36*	1	11
COc1cc(C2CC(c3c(O)cc(C)oc3=O)=Nc3ccccc3S2)cc(OC)c1O (configuration not stated)	1	44*	0	12
CS(=O)(=O)N(CC(=O)Nc1cccnc1)c1ccc(Cl)cc1	-1	-6	0	12
CCc1nn(CC(=O)NC(C)(C)C)c(=O)c2cc3oc(C)cc3n12	0	-4	0	18
